From the supplement of paper PMC11732987, “Enantioselective OTUD7B fragment discovery through chemoproteomics screening and high-throughput optimisation” (Communications Chemistry, 2025)
Unmarked numbers belong to inactive results.

Experiments:
Assay in all cases: log2 ratio of Biotin-Ahx-Ub-VS probe labelling (compound/DMSO); higher = less target engagement, active = hit call of the paper (q ≤ 0.05, log2 ratio ≤ -1)
Details in all cases: treatment time: 3 h
[1] = compound: CN(Cc1cccc(Br)c1)C(=O)CCl
Outline: (§1)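 Compound at 50 or 200 µM, or DMSO, was applied for 3 h in triplicate to HEK293T lysate (495 µg per sample, Tris/CHAPS/IGEPAL buffer with protease inhibitors), after which Biotin-Ahx-Ub-VS was added at 0.5 µM final for 1 h. The labelled DUBs were pulled down with NeutrAvidin, digested with LysC and trypsin, and run by diaPASEF LC-MS/MS. Ratios are averaged base-two logs of compound over DMSO from median-normalised label-free quantities by unpaired t-test, counting only proteins with at least 2 unique peptides.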

[2] = compound: CN(Cc1cccc(OCc2ccccc2C)c1)C(=O)CCl
Outline: as §1

[3] = compound: CN(Cc1ccccc1)C(=O)CCl
Outline: as §1

[4] = compound: COc1ccc(CN(C)C(=O)CCl)cc1
Outline: as §1

[5] = compound: COc1cccc(CN(CCCc2ccccc2)C(=O)CCl)c1
Outline: as §1

[6] = compound: ClCC(=O)N1CCc2cc(Cl)c(Cl)cc2C1
Outline: as §1

[7] = compound: ClCC(=O)N1CCc2nc(ncc2C1)-c1ccccc1
Outline: as §1

[8] = compound: ClCC(=O)N1CCc2nocc2C1
Outline: as §1

[9] = compound: ClCC(=O)N1CCc2scc(Br)c2C1
Outline: as §1

[10] = compound: ClCC(=O)NC(C1CCCC1)c1cccs1
Outline: as §1

[11] = compound: ClCC(=O)NC1CCCc2ccccc12
Outline: as §1

[12] = compound: ClCC(=O)NC1CCOc2ccc(Cl)cc12
Outline: as §1

[13] = compound: ClCC(=O)NC1CCSc2ccccc12
Outline: as §1

[14] = compound: ClCC(=O)N[C@H]1CCCc2ccccc12
Outline: as §1

[15] = compound: Fc1ccc(N2CCN(c3nc4c(CN(C(CCl)=O)CC4)cn3)CC2)cc1.Cl.Cl
Outline: as §1

Sequence of UniProt Q5VVQ6 (Q5VVQ6 whole entry): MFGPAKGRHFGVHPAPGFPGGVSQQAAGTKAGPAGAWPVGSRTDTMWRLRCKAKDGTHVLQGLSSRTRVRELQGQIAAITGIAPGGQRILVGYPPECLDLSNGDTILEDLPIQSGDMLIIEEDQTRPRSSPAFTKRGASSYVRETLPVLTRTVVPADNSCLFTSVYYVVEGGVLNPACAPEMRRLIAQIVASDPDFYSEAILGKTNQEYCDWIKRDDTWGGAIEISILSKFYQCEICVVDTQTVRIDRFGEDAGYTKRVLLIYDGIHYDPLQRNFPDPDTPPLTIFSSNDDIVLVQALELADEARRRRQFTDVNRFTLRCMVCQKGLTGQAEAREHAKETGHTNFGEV
Sequence of UniProt Q8TE49 (Q8TE49 whole entry): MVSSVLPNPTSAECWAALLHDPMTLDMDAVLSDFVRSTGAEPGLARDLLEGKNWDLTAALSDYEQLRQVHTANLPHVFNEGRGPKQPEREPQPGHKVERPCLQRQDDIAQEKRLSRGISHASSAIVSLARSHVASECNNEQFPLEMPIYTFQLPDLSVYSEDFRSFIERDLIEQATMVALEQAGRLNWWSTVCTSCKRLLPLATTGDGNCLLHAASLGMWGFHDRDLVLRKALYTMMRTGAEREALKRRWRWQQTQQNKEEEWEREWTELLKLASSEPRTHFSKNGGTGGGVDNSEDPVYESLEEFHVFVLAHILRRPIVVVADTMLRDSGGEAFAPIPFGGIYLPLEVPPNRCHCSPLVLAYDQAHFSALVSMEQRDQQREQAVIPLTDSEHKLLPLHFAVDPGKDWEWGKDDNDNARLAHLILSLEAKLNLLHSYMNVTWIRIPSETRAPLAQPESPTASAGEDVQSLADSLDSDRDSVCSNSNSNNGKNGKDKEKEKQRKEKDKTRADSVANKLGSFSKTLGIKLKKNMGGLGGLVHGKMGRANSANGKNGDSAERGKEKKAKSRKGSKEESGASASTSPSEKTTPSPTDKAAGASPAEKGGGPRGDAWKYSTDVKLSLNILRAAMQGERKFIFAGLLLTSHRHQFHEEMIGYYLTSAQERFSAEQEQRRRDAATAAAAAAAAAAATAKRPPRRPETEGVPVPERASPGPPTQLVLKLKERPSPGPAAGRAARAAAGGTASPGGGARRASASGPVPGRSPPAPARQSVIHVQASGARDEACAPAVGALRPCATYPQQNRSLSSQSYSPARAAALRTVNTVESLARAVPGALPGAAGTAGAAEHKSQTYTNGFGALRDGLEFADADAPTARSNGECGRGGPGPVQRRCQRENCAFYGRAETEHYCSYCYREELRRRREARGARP
Sequence of UniProt P15374 (P15374 whole entry): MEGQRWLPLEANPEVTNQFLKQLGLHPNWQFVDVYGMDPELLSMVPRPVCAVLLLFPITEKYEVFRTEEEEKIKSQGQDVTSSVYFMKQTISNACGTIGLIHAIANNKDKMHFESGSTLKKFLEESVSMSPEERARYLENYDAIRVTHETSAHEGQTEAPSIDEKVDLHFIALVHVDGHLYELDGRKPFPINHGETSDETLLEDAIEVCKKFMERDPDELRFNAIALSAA
Sequence of UniProt Q70CQ2 (Q70CQ2 whole entry): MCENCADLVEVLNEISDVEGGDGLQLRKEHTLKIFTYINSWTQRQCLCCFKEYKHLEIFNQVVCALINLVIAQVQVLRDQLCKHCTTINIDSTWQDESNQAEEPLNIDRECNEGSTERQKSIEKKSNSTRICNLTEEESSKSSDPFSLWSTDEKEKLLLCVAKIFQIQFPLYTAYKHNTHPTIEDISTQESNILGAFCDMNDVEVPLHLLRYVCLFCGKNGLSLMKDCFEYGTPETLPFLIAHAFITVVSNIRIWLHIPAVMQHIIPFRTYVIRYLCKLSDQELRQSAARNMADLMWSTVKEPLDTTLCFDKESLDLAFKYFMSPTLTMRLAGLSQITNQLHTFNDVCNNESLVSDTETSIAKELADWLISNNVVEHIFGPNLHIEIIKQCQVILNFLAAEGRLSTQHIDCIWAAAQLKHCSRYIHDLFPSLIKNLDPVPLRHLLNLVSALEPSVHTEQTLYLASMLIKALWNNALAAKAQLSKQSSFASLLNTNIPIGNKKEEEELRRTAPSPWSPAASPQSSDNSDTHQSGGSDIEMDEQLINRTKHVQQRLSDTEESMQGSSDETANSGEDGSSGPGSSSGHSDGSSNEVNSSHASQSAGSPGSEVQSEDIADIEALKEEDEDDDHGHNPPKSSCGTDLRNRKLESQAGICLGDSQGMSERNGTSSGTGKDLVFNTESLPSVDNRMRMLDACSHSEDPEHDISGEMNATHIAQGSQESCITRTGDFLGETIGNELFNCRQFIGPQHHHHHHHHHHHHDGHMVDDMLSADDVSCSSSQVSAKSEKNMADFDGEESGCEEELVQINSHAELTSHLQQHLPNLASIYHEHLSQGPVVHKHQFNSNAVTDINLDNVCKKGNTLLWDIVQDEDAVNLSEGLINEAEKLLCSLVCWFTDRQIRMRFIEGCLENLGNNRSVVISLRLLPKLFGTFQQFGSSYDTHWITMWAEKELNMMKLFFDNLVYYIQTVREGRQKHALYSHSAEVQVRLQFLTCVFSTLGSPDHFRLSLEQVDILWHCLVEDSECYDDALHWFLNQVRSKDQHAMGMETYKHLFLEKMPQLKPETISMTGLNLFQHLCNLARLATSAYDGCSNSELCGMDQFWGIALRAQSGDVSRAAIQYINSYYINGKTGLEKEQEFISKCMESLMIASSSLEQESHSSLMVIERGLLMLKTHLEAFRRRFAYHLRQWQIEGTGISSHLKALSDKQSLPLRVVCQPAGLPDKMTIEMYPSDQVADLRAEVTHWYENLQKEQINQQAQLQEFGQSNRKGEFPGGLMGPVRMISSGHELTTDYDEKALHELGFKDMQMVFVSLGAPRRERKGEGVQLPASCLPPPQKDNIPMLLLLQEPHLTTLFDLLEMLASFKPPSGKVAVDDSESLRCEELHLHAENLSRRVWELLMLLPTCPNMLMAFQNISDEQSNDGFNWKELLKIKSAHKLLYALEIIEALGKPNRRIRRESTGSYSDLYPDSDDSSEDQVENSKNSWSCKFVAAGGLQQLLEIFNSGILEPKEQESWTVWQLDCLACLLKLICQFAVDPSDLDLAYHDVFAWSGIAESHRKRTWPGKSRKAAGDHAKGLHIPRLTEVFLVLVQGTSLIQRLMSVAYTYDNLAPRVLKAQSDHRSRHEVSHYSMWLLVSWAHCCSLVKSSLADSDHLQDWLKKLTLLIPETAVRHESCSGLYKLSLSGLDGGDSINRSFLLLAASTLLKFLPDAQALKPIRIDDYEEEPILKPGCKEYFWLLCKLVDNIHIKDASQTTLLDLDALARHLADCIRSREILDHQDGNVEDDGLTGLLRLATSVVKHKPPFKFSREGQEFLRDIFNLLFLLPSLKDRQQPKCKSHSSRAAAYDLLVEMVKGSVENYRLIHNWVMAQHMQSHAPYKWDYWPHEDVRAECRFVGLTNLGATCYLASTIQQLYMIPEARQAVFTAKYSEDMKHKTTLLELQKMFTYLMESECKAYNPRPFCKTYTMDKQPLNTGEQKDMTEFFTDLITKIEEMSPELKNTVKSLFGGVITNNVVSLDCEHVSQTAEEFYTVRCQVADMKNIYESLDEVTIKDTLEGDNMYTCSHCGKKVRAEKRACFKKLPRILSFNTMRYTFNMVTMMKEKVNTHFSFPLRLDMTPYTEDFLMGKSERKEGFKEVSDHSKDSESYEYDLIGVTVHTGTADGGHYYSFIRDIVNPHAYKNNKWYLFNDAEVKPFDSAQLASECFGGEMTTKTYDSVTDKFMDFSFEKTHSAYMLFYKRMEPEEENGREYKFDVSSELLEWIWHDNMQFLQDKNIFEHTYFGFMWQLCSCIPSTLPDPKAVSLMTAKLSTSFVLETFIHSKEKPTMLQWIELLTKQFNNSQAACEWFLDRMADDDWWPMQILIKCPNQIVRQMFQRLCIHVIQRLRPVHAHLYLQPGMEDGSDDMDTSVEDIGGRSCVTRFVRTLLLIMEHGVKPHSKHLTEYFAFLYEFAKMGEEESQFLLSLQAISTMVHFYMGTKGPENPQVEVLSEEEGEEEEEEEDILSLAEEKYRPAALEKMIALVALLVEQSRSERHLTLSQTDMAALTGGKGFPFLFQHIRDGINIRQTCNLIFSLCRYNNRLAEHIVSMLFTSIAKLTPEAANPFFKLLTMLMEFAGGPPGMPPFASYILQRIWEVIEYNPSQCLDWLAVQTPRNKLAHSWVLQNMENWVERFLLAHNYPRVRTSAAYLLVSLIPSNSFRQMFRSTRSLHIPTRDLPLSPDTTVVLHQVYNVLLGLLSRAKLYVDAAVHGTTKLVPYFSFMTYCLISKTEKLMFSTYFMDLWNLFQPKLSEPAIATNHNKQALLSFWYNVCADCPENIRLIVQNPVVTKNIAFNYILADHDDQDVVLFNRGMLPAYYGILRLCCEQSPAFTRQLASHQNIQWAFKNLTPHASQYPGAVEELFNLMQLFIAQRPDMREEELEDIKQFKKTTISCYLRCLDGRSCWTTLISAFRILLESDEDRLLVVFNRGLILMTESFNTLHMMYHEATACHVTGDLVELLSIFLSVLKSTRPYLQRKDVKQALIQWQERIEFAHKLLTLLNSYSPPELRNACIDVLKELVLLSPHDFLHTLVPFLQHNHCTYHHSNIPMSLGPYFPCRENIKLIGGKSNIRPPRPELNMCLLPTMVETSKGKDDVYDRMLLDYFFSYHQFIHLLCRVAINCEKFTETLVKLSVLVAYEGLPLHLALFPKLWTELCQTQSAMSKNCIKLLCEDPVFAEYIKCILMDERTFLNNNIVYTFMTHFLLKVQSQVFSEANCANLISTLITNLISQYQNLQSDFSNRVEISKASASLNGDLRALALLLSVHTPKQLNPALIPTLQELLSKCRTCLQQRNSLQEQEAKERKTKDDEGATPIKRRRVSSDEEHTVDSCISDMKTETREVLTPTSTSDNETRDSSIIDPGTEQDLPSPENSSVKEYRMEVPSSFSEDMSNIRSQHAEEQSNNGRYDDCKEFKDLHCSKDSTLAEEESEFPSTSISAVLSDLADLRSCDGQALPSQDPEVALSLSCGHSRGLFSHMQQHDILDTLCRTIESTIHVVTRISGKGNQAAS

Row | Target | log2 ratio of Biotin-Ahx-Ub-VS probe labelling ([1]; compound concentration: 50uM) | log2 ratio of Biotin-Ahx-Ub-VS probe labelling ([1]; compound concentration: 200uM) | log2 ratio of Biotin-Ahx-Ub-VS probe labelling ([2]; compound concentration: 50uM) | log2 ratio of Biotin-Ahx-Ub-VS probe labelling ([2]; compound concentration: 200uM) | log2 ratio of Biotin-Ahx-Ub-VS probe labelling ([3]; compound concentration: 50uM) | log2 ratio of Biotin-Ahx-Ub-VS probe labelling ([3]; compound concentration: 200uM) | log2 ratio of Biotin-Ahx-Ub-VS probe labelling ([4]; compound concentration: 50uM) | log2 ratio of Biotin-Ahx-Ub-VS probe labelling ([4]; compound concentration: 200uM) | log2 ratio of Biotin-Ahx-Ub-VS probe labelling ([5]; compound concentration: 50uM) | log2 ratio of Biotin-Ahx-Ub-VS probe labelling ([5]; compound concentration: 200uM) | log2 ratio of Biotin-Ahx-Ub-VS probe labelling ([6]; compound concentration: 50uM) | log2 ratio of Biotin-Ahx-Ub-VS probe labelling ([6]; compound concentration: 200uM) | log2 ratio of Biotin-Ahx-Ub-VS probe labelling ([7]; compound concentration: 50uM) | log2 ratio of Biotin-Ahx-Ub-VS probe labelling ([7]; compound concentration: 200uM) | log2 ratio of Biotin-Ahx-Ub-VS probe labelling ([8]; compound concentration: 50uM) | log2 ratio of Biotin-Ahx-Ub-VS probe labelling ([8]; compound concentration: 200uM) | log2 ratio of Biotin-Ahx-Ub-VS probe labelling ([9]; compound concentration: 50uM) | log2 ratio of Biotin-Ahx-Ub-VS probe labelling ([9]; compound concentration: 200uM) | log2 ratio of Biotin-Ahx-Ub-VS probe labelling ([10]; compound concentration: 50uM) | log2 ratio of Biotin-Ahx-Ub-VS probe labelling ([10]; compound concentration: 200uM) | log2 ratio of Biotin-Ahx-Ub-VS probe labelling ([11]; compound concentration: 50uM) | log2 ratio of Biotin-Ahx-Ub-VS probe labelling ([11]; compound concentration: 200uM) | log2 ratio of Biotin-Ahx-Ub-VS probe labelling ([12]; compound concentration: 50uM) | log2 ratio of Biotin-Ahx-Ub-VS probe labelling ([12]; compound concentration: 200uM) | log2 ratio of Biotin-Ahx-Ub-VS probe labelling ([13]; compound concentration: 50uM) | log2 ratio of Biotin-Ahx-Ub-VS probe labelling ([13]; compound concentration: 200uM) | log2 ratio of Biotin-Ahx-Ub-VS probe labelling ([14]; compound concentration: 50uM) | log2 ratio of Biotin-Ahx-Ub-VS probe labelling ([14]; compound concentration: 200uM) | log2 ratio of Biotin-Ahx-Ub-VS probe labelling ([15]; compound concentration: 50uM) | log2 ratio of Biotin-Ahx-Ub-VS probe labelling ([15]; compound concentration: 200uM)
1 | USP34 (UniProt Q70CQ2) | 0.504 | 0.192 | 0.154 | -0.582 | 0.682 | -0.913 | 0.746 | -0.399 | -0.287 | -0.935 | -0.17 | -1.47 (active) | 0.583 | -0.403 | 0.31 | -0.0396 | 0.689 | -0.0731 | -0.0579 | -0.14 | -0.752 | -0.268 | 0.178 | 0.0865 | -0.0836 | -0.557 | -0.0266 | 0.046 | -0.25 | -0.554
2 | YOD1 (UniProt Q5VVQ6) | -0.152 | 0.742 | -0.555 | -0.132 | -0.391 | -0.259 | -0.465 | -0.288 | -0.0608 | 0.000762 | 0.356 | -0.373 | 0.102 | 0.0411 | -0.0213 | -0.416 | 0.039 | -0.482 | -0.11 | 0.00107 | -0.158 | 0.159 | -0.167 | -0.318 | 0.161 | -0.174 | 0.362 | -0.265 | 0.0837 | -0.394
3 | UniProt Q8TE49 | -0.52 | -0.96 | -0.844 | -1.04 | -0.139 | -0.82 | -0.245 | -0.895 | -0.508 | -0.562 | -0.0686 | -1.89 (active) | -0.422 | -1.52 (active) | -0.33 | -2.04 (active) | -0.0558 | -1.81 (active) | 0.0953 | -0.534 | -1.68 (active) | -2.58 (active) | -0.472 | -2.17 (active) | -0.368 | -2.26 (active) | -2.07 (active) | -2.92 (active) | -0.151 | -1.37 (active)
4 | UCHL3 (UniProt P15374) | -0.149 | -0.181 | -0.479 | -0.262 | -0.409 | -0.314 | -0.297 | -0.108 | -0.15 | -0.296 | -0.0194 | -0.59 | -0.0966 | -0.705 | -0.331 | -0.399 | -1.73 (active) | -4.16 (active) | -0.0539 | -0.088 | -0.203 | 0.0177 | -0.519 | -0.27 | -0.0871 | -0.294 | -0.224 | -0.372 | -1.23 (active) | -4.19 (active)
